The list is not random: actives were taken first. Their share in the collection is about 3.1%.
S16 viability = toxic to S16 Pmp22-F2sN Schwann cells | AID 1508642 | Potency, µM (series often up to 57.5 µM), inactives show at the top dose activity change, negative = cytotoxicity, usual class: cytotoxic | S16 Pmp22-F2sN Schwann cells viability, CellTiter-Glo, 24 h | 43,000 tested, 0.48% active; note: nearly all actives have a fitted effect of over 65% in size
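Used to flag compounds lowering reporter output through toxicity, this quantitative HTS measures ATP-based CellTiter-Glo luminescence in S16 Pmp22-F2sN Schwann cells after 24 h compound exposure at 37C.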
pS6 MEF inh = reduces mTORC1 signaling in Tsc2 and p53 null MEF cells; AID 493208; Potency, µM (series often up to 38.3 µM), for the others: at the top dose activity change, negative = inhibition, usual class: inhibitors; 44,000 tested, 0.78% active; Tsc2-/- p53-/- MEF, phospho-rpS6 immunofluorescence/PI, 24 h;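 note: plate controls were DMSO for no effect and rapamycin for full effect; nearly all actives have a fitted effect of over 50% in size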
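Tsc2-/-, p53-/- MEFs (empty-vector stable line) in DMEM + 10% FBS were treated with compounds 24 h at 37 degree Celsius, fixed, and immunostained for phospho-rpS6 (Alexa-488) with propidium iodide counterstain. Laser-scanning cytometry gave % positive cells, normalized against 7.5 nM rapamycin and DMSO.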
p53null 32C tox = p53 null cell cytotoxicity, permissive temperature; H1299-neo p53 null cells, ATP luminescence, 24 h, 32C; Potency, µM (titrated, usually from 46.1 µM), without a hit: at the top dose activity change, negative = cytotoxicity, most hits filed as cytotoxic; AID 903; 55,000 tested, 0.62% active;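 note: 0% = DMSO only and -100% = full killing by 100 µM tamoxifen; nearly all actives have a fitted effect of over 55% in size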
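Overnight 37C seeding (600 cells/well) of H1299-neo preceded a 24 hr, 32C exposure to compounds up to 46 uM. ATP levels, read by luminescence after 20 min at RT, indicated surviving cells.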
PMP22 txn = modulates PMP22 transcription in S16 Schwann cells; S16 Pmp22-F2sN Schwann cells (luciferase reporters placed in the Pmp22 gene), FLuc/NLuc coincidence luminescence, 24 h; Potency, µM (doses to about 57.5 µM), without a hit: at the top dose activity change, negative = inhibition, most hits filed as inhibitors; 43,000 tested, 2% active; active = clear falling dose curves in both reporters; inconclusive = both reporters move, but less clearly or upward; inactive = either reporter flat; the % is the NLuc reporter signal
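S16(c9) Schwann cells with FLuc/NLuc coincidence reporter in the Pmp22 3' UTR; compounds pin-transferred, 24 h at 37C. Dual-luciferase read: FLuc first, then NLuc after Stop&Glo, each 10 min at room temperature.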
SKOV3 invasion = inhibitors of ovarian cancer cell adhesion and invasion in omental model; SKOV3ip1-GFP adhesion/invasion on 3D omental model, fluorescence; Potency, µM (doses to about 45.8 µM), for inactives: at the top dose activity change, negative = inhibition, most hits filed as inhibitors; 46,000 tested, 0.1% active;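 note: plate controls were DMSO wells for no effect and tomatine positive control wells for full effect; nearly all actives have a fitted effect of over 65% in size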
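A 3D layer of primary human omental fibroblasts, mesothelial cells, fibronectin and collagen I, grown 48 hr, received SKOV3ip1-GFP cells in serum-free medium plus compounds at 0.36-46 umol/L. After 2 hr RT and 16 hr 37 C, fixed adherent GFP cells were counted; normalized to DMSO and tomatine.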
p53null 39C tox = p53 null cell cytotoxicity, nonpermissive temperature; 55,000 tested, 0.97% active; Potency, µM (series often up to 46.1 µM), for inactives: top-dose activity, negative = cell killing, hits mostly cytotoxic; H1299 p53-null (neo) cells, 39C, ATPlite viability, 24 h;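 note: 0% = DMSO only and -100% = full killing by 100 µM tamoxifen; nearly all actives have a fitted effect of over 50% in size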
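Following overnight plating at 37C (600 cells/well), H1299-neo or H1299-p53A138V cells are dosed up to 46 uM. Incubation lasts 24 hr at 39C before ATP detection.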
* hit, by the source's call. Unless noted, calls come from the whole dose curve; as a rule, active = well fitted curve in the direction sought with a large enough effect; inconclusive = small, poorly fitted or top-dose-only effect, or another doubt; inactive = no such curve, though single readings can be large; an effect the other way counts as inactive or inconclusive. Unless noted, % is set by controls: 0 for no effect and ±100 for the full control effect; potency is the fitted concentration of half-maximal effect.

What do the screens show for `CCC1CN(C(=O)NCc2ccc(C)cc2)c2ccccc2O1` (stereo not given)?
S16 viability: 3%; pS6 MEF inh: -22%; p53null 32C tox: 19%; PMP22 txn: 2%; SKOV3 invasion: -1%; p53null 39C tox: 3%

What do the screens show for `CCOc1ccccc1NC(=O)N(Cc1ccc(F)cc1)C1CCN(CC)CC1`?
S16 viability: 11%; pS6 MEF inh: 15µM*; p53null 32C tox: -13%; PMP22 txn: -10%; SKOV3 invasion: -9%; p53null 39C tox: -17%

How did COc1ccc(C2=CC(c3cc(Br)ccc3F)n3c(nc4ccccc43)N2)cc1 (stereo not given) do in these assays?
S16 viability: -2%; pS6 MEF inh: -1%; p53null 32C tox: 13µM*; PMP22 txn: inconclusive; SKOV3 invasion: inactive; p53null 39C tox: 11µM*

Results for Cc1oc2ccc(O)c(CN(C)Cc3ccccc3)c2c1C(=O)Nc1cccc(C(F)(F)F)c1 ?
S16 viability: inconclusive; pS6 MEF inh: inconclusive; p53null 32C tox: 17%; PMP22 txn: inconclusive; SKOV3 invasion: -10%; p53null 39C tox: 22µM*

Results for Cc1cccc(-n2ncc3c(NC4CCCC4)ncnc32)c1 ?
S16 viability: 7%; pS6 MEF inh: -1%; p53null 32C tox: 13µM*; PMP22 txn: inconclusive; SKOV3 invasion: inconclusive; p53null 39C tox: 36%

How did COc1ccc(Nc2cc(C)nc(-n3nc(C)cc3C)n2)cc1Cl do in these assays?
S16 viability: inconclusive; pS6 MEF inh: inconclusive; p53null 32C tox: -7%; PMP22 txn: 5.5µM*; SKOV3 invasion: 3%; p53null 39C tox: inconclusive

What do the screens show for `COC(=O)c1ccc2c(=O)n(CCCCCC(=O)N3CCN(c4cc(Cl)ccc4C)CC3)c(=O)[nH]c2c1`?
S16 viability: inconclusive; pS6 MEF inh: inconclusive; p53null 32C tox: 20µM*; PMP22 txn: inconclusive; SKOV3 invasion: -24%; p53null 39C tox: -6%

What do the screens show for `Cc1cccc(CCNC(=O)c2ccc3c(c2)nc2n3CCCCC2)c1`?
S16 viability: -3%; pS6 MEF inh: 1%; p53null 32C tox: 10µM*; PMP22 txn: 1%; SKOV3 invasion: 1%; p53null 39C tox: 10µM*

Results for Cc1ccc(Cn2c(CN3CCC(C(=O)NCc4ccccc4C)CC3)cc3ccccc32)cc1 ?
S16 viability: -16%; pS6 MEF inh: 0%; p53null 32C tox: 10%; PMP22 txn: inconclusive; SKOV3 invasion: -1%; p53null 39C tox: 0%

What do the screens show for `COc1ccccc1NC(=O)CSc1nnc2c(n1)[nH]c1ccccc12`?
S16 viability: inconclusive; pS6 MEF inh: inconclusive; p53null 32C tox: -8%; PMP22 txn: inconclusive; SKOV3 invasion: inactive; p53null 39C tox: -12%

What do the screens show for `CCOc1ccccc1NC(=O)C1CCN(S(=O)(=O)c2ccc3[nH]c4c(c3c2)CCCCC4)CC1`?
S16 viability: -9%; pS6 MEF inh: 5%; p53null 32C tox: -1%; PMP22 txn: -8%; SKOV3 invasion: 6%; p53null 39C tox: -1%

Results for COc1ccc(-n2ncc3c(NC4CCCC4)ncnc32)cc1 ?
S16 viability: inconclusive; pS6 MEF inh: -18%; p53null 32C tox: 5µM*; PMP22 txn: inconclusive; SKOV3 invasion: 0%; p53null 39C tox: 8%

Results for O=C(/C=C/Nc1ccccc1F)c1cccs1 ?
p53null 32C tox: 11µM*

How did Cc1ccc(CN2C(=O)C(=O)c3cc(Br)cc(C)c32)cc1 do in these assays?
S16 viability: inconclusive; pS6 MEF inh: inconclusive; p53null 32C tox: inconclusive; PMP22 txn: inconclusive; SKOV3 invasion: 13µM*; p53null 39C tox: 11µM*

Source: PubChem (National Center for Advancing Translational Sciences (NCATS))
